Measured values published in PubChem BioAssay AID1159580 (chemical genetic matrix, 2015).
The whole screen tested about 5,500 compounds, of which about 2,000 (36%) were called active. Roughly 18% stayed inconclusive and do not appear here. Rule as the data show it: active = normalized growth mostly below about 0.91 (no sharp cut-off); inconclusive = no clear call, values can overlap the other calls; inactive = mostly above about 0.92. This is one part of the list.

Assay: chemical genetic growth profiling, strain panel (AID 1159580);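 also: tested at 20 µM; growth read once vehicle control cultures reached saturation at 30 °C; 1 = growth at the plate median or of vehicle wells; lower values mean less growth of the strain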
Details: S. cerevisiae deletion strains, growth OD

Measured: normalized growth

CNCCCC1c2ccccc2C=Cc2ccccc21
inactive: locus YAL013W, strain DEP1, active compounds read low 0.989 | locus YAL040C, strain CLN3, active compounds read low 1.08 | locus YCL061C, strain MRC1 (second series), active compounds read low 1 | locus YDR363W, strain ESC2, active compounds read low 1.03 | locus YER002W, strain NOP16, active compounds read low 1.01 | locus YHR030C, strain SLT2, active compounds read low 0.974 | locus YHR079C, strain IRE1, active compounds read low 0.965 | locus YJL095W, strain BCK1, active compounds read low 0.959 | locus YJR066W, strain TOR1, active compounds read low 0.954 | locus YJR075W, strain HOC1, active compounds read low 0.985 | locus YLR113W, strain HOG1, active compounds read low 0.956 | locus YMR307W, strain GAS1, active compounds read low 1 | locus YNL153C, strain GIM3, active compounds read low 1.02 | locus YNL175C, strain NOP13, active compounds read low 1.01 | locus YNL183C, strain NPR1, active compounds read low 0.924 | locus YNL197C, strain WHI3, active compounds read low 1.02 | locus YNL224C, strain SQS1, active compounds read low 1.06 | locus YOR083W, strain WHI5 (second series), active compounds read low 1.04 | locus YOR231W, strain MKK1, active compounds read low 0.976 | locus YPL055C, strain LGE1, active compounds read low 1 | locus YPL256C, strain CLN2, active compounds read low 0.945
